Where a name gives a salt, the structure may show the parent alone. ± gives the standard deviation of the averaged measurements.
Columns and labels:
Test in all cases: growth (OD600 after 10 h); higher = more growth (less inhibition)
[1] = system: E. coli TESEC Alr+ wild-type control; conditions: compound 0.1 mM; raw OD600 reference: median of DMSO wells 0.241, cell-free background 0.041
Experimental: (§1)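 TESEC Mtb Alr E. coli, or the Alr+ wild-type control, in 384-well plates with Prestwick library compounds at 0.1 mM and 1% DMSO, across arabinose induction levels of 1E3 to 1E7 nM. Growth is read as OD600 after 10 h at 37 °C in triplicate biological replicates.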

E. coli TESEC Mtb Alr [2] = conditions: compound 0.1 mM
Experimental: as §1

E. coli TESEC Mtb Asd = conditions: compound 0.1 mM
Experimental: (§2)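 TESEC E. coli strains in which the native enzyme is deleted and replaced by arabinose-inducible Mtb Asd, DapB, CysH or TrpD, each grown in its selective medium. Strains were screened against the Prestwick library at 0.1 mM and 1% DMSO in 384-well format at low and high arabinose induction. Growth is read as OD600 after 10 h in triplicate.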

E. coli TESEC Mtb DapB = conditions: compound 0.1 mM
Experimental: as §2

E. coli TESEC Mtb Alr [3] = conditions: compound 0.1 mM; remark: listed apart in the source
Experimental: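 TESEC Mtb Alr E. coli (ΔaraC ΔtolC ΔentC Δalr ΔdadX, arabinose-inducible Mtb Alr) or the Alr+ wild-type control strain, grown in defined M9-fructose medium without D-alanine in 96-well plates with Prestwick library compounds at 0.1 mM and 1% DMSO. Low Alr induction is 0.1 µM arabinose and high induction is 10 mM arabinose.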

[4] = arabinose 1000 nM, raw OD600 reference: median of DMSO wells 0.294, cell-free background 0.041
[5] = arabinose 10000 nM, raw OD600 reference: median of DMSO wells 0.264, cell-free background 0.041
[6] = arabinose 100000 nM, raw OD600 reference: median of DMSO wells 0.201, cell-free background 0.041
[7] = arabinose 1000000 nM, raw OD600 reference: median of DMSO wells 0.193, cell-free background 0.041
[8] = arabinose 10000000 nM, raw OD600 reference: median of DMSO wells 0.146, cell-free background 0.041
[9] = arabinose induction (level): High, raw OD600 reference: median of DMSO wells 0.331, cell-free background 0.041
[10] = arabinose induction (level): Low, raw OD600 reference: median of DMSO wells 0.417, cell-free background 0.041
[11] = arabinose induction (level): High, raw OD600 reference: median of DMSO wells […], cell-free background 0.041
[12] = arabinose induction (level): Low, raw OD600 reference: median of DMSO wells 0.227, cell-free background 0.041
[13] = arabinose 100 nM, raw OD600 reference: median of DMSO wells 0.413, cell-free background 0.052
[14] = arabinose 10000000 nM, raw OD600 reference: median of DMSO wells […], cell-free background 0.052

Row | Structure (SMILES) | growth [1] | growth (E. coli TESEC Mtb Alr [2]; [4]) | growth (E. coli TESEC Mtb Alr [2]; [5]) | growth (E. coli TESEC Mtb Alr [2]; [6]) | growth (E. coli TESEC Mtb Alr [2]; [7]) | growth (E. coli TESEC Mtb Alr [2]; [8]) | growth (E. coli TESEC Mtb Asd; [9]) | growth (E. coli TESEC Mtb Asd; [10]) | growth (E. coli TESEC Mtb DapB; [11]) | growth (E. coli TESEC Mtb DapB; [12]) | growth (E. coli TESEC Mtb Alr [3]; [13]) | growth (E. coli TESEC Mtb Alr [3]; [14])
1 | CCCC(=O)Nc1ccc(OCC(O)CNC(C)C)c(C(C)=O)c1 (configuration not stated) [Acebutolol hydrochloride] | 0.239 ± 0.008 | 0.305 ± 0.011 | 0.257 ± 0.0087 | 0.202 ± 0.014 | 0.174 ± 0.0073 | 0.1572 ± 0.0014 | 0.264 ± 0.04 | 0.413 ± 0.007 | 0.197 ± 0.025 | 0.265 ± 0.067 | 0.411 ± 0.0058 | 0.354 ± 0.01
2 | CC(Oc1ccccc1)C(=O)N[C@@H]1C(=O)N2[C@@H]1SC(C)(C)[C@@H]2C(=O)O (some centres not stated) [Phenethicillin potassium salt] | 0.267 ± 0.018 | 0.311 ± 0.019 | 0.266 ± 0.0071 | 0.223 ± 0.018 | 0.19 ± 0.006 | 0.139 ± 0.0076 | 0.306 ± 0.05 | 0.438 ± 0.011 | 0.226 ± 0.0034 | 0.249 ± 0.02 | 0.398 ± 0.0069 | 0.367 ± 0.0061
3 | CCCCC(O)c1ccccc1 (configuration not stated) [Fenipentol] | 0.242 ± 0.0077 | 0.295 ± 0.005 | 0.253 ± 0.0059 | 0.233 ± 0.035 | 0.178 ± 0.0054 | 0.149 ± 0.0015 | 0.346 ± 0.079 | 0.357 ± 0.036 | 0.227 ± 0.013 | 0.227 ± 0.025 | 0.403 ± 0.0094 | 0.337 ± 0.017
4 | Cc1ccnc(NS(=O)(=O)c2ccc(N)cc2)n1 [Sulfamerazine] | 0.245 ± 0.0069 | 0.293 ± 0.013 | 0.229 ± 0.0029 | 0.211 ± 0.0032 | 0.154 ± 0.0069 | 0.133 ± 0.004 | 0.437 ± 0.023 | 0.4484 ± 0.0033 | 0.21 ± 0.0031 | 0.228 ± 0.018 | 0.42 ± 0.0052 | 0.334 ± 0.0087
5 | CCOC(=O)NNc1nncc2ccccc12 [Todralazine hydrochloride] | 0.252 ± 0.0065 | 0.3001 ± 0.00089 | 0.252 ± 0.0082 | 0.246 ± 0.03 | 0.181 ± 0.0025 | 0.16 ± 0.005 | 0.361 ± 0.1 | 0.346 ± 0.078 | 0.206 ± 0.011 | 0.275 ± 0.03 | 0.406 ± 0.0052 | 0.271 ± 0.17
6 | COc1ccc(-c2cc(=O)c3c(O)cc(O[C@@H]4O[C@H](CO[C@@H]5O[C@@H](C)[C@H](O)[C@@H](O)[C@H]5O)[C@@H](O)[C@H](O)[C@H]4O)cc3o2)cc1O [Diosmin] | 0.296 ± 0.0078 | 0.334 ± 0.01 | 0.277 ± 0.0034 | 0.248 ± 0.011 | 0.192 ± 0.013 | 0.1645 ± 0.00064 | 0.421 ± 0.085 | 0.358 ± 0.04 | 0.225 ± 0.016 | 0.243 ± 0.017 | 0.437 ± 0.026 | 0.426 ± 0.065
